Laboratory results from the supplement of paper PMC8728848.
The entries come from a sample that favours the strongest signals as a whole.

Columns and labels:
Assay in all cases: glycan array binding signal (z-score within array); higher = stronger binding
Settings in all cases: glycan notation: IUPAC condensed, linker removed
[1] = target: Fuc(a1-2)Gal(b1-3)GlcNAc(b1-3)Gal(b1-4)Glc
Outline: (§1)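 Columns mapping to the same glycan were averaged after glycan names were converted to IUPAC-condensed notation. The data come from 3228 arrays in the Consortium for Functional Glycomics database, limited to those with an available protein sequence. Binding is reported as a within-array Z-score averaged across arrays of one protein sequence and across linkers.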

[2] = target: Fuc(a1-2)Gal(b1-4)[Fuc(a1-3)]GlcNAc(b1-3)Gal(b1-4)[Fuc(a1-3)]GlcNAc(b1-3)Gal(b1-4)[Fuc(a1-3)]GlcNAc
Outline: as §1

Fuc(a1-2)[Gal(a1-3)]Gal = target: Fuc(a1-2)[Gal(a1-3)]Gal
Outline: as §1

[3] = target: Fuc(a1-2)[Gal(a1-3)]Gal(b1-3)GlcNAc(b1-2)Man(a1-3)[Fuc(a1-2)[Gal(a1-3)]Gal(b1-3)GlcNAc(b1-2)Man(a1-6)]Man(b1-4)GlcNAc(b1-4)GlcNAc
Outline: as §1

[4] = target: Fuc(a1-2)[Gal(a1-4)]Gal(b1-4)GlcNAc
Outline: as §1

[5] = target: Fuc(a1-2)[GalNAc(a1-3)]Gal(b1-4)[Fuc(a1-3)]GlcNAc(b1-3)GalNAc
Outline: as §1

[6] = target: Fuc(a1-2)[GalNAc(b1-3)]Gal
Outline: as §1

Fuc(b1-3)GlcNAc = target: Fuc(b1-3)GlcNAc
Outline: as §1

Gal(a1-2)Gal = target: Gal(a1-2)Gal
Outline: as §1

[7] = target: Gal(a1-3)Gal(b1-3)[Fuc(a1-4)]GlcNAc(b1-2)Man(a1-3)[Gal(a1-3)Gal(b1-3)[Fuc(a1-4)]GlcNAc(b1-2)Man(a1-6)]Man(b1-4)GlcNAc(b1-4)GlcNAc
Outline: as §1

[8] = target: Gal(b1-3)GlcNAc(b1-3)Gal(b1-4)Glc
Outline: as §1

[9] = target: Gal(b1-3)GlcNAc(b1-3)Gal(b1-4)[Fuc(a1-3)]GlcNAc(b1-6)[Gal(b1-3)GlcNAc(b1-3)]Gal(b1-4)Glc
Outline: as §1

[10] = target: Gal(b1-3)GlcNAc(b1-6)[Gal(b1-3)]GalNAc
Outline: as §1

[11] = target: Gal(b1-3)[Fuc(a1-4)]GlcNAc(b1-3)Gal(b1-3)[Fuc(a1-4)]GlcNAc
Outline: as §1

Gal(b1-4)GlcNAc = target: Gal(b1-4)GlcNAc
Outline: as §1

[12] = target: Gal(b1-4)GlcNAc(b1-2)Man(a1-3)[Gal(b1-4)GlcNAc(b1-2)Man(a1-6)][Gal(b1-4)GlcNAc(b1-4)]Man(b1-4)GlcNAc(b1-4)[Fuc(a1-6)]GlcNAc
Outline: as §1

[13] = target: Gal(b1-4)GlcNAc(b1-2)Man(a1-6)Man(b1-4)GlcNAc(b1-4)GlcNAc
Outline: as §1

[14] = target: Gal(b1-4)GlcNAc(b1-3)Gal(b1-4)GlcNAc(b1-2)Man(a1-3)[Gal(b1-4)GlcNAc(b1-3)Gal(b1-4)GlcNAc(b1-2)Man(a1-6)]Man(b1-4)GlcNAc(b1-4)GlcNAc
Outline: as §1

[15] = target: Gal(b1-4)GlcNAc(b1-3)Gal(b1-4)GlcNAc(b1-3)Gal(b1-4)GlcNAc(b1-3)Gal(b1-4)GlcNAc(b1-2)Man(a1-3)[Gal(b1-4)GlcNAc(b1-3)Gal(b1-4)GlcNAc(b1-3)Gal(b1-4)GlcNAc(b1-3)Gal(b1-4)GlcNAc(b1-2)Man(a1-6)]Man(b1-4)GlcNAc(b1-4)GlcNAc
Outline: as §1

[16] = target: Gal(b1-4)GlcNAc(b1-3)Gal(b1-4)GlcNAc(b1-3)Gal(b1-4)GlcNAc(b1-3)Gal(b1-4)GlcNAc(b1-3)Gal(b1-4)GlcNAc(b1-3)Gal(b1-4)GlcNAc(b1-2)Man(a1-3)[Gal(b1-4)GlcNAc(b1-3)Gal(b1-4)GlcNAc(b1-3)Gal(b1-4)GlcNAc(b1-3)Gal(b1-4)GlcNAc(b1-3)Gal(b1-4)GlcNAc(b1-3)Gal(b1-4)GlcNAc(b1-2)Man(a1-6)]Man(b1-4)GlcNAc(b1-4)GlcNAc
Outline: as §1

[17] = target: Gal(b1-4)GlcNAc(b1-3)Gal(b1-4)GlcNAc(b1-6)[Gal(b1-3)]GalNAc
Outline: as §1

[18] = target: Gal(b1-4)GlcNAc(b1-3)GalNAc
Outline: as §1

[19] = target: Gal(b1-4)GlcNAc(b1-3)[GlcNAc(b1-6)]Gal(b1-4)GlcNAc
Outline: as §1

Gal(b1-6)Gal = target: Gal(b1-6)Gal
Outline: as §1

Gal3S(b1-3)GlcNAc = target: Gal3S(b1-3)GlcNAc
Outline: as §1

[20] = target: Gal3S(b1-4)[Fuc(a1-3)]GlcNAc6S
Outline: as §1

Gal6P(b1-4)GlcNAc = target: Gal6P(b1-4)GlcNAc
Outline: as §1

GalNAc(b1-3)Gal = target: GalNAc(b1-3)Gal
Outline: as §1

GalNAc(b1-3)GalNAc = target: GalNAc(b1-3)GalNAc
Outline: as §1

GalNAc(b1-6)GalNAc = target: GalNAc(b1-6)GalNAc
Outline: as §1

[21] = target: GlcNAc(a1-3)Gal(b1-4)GlcNAc
Outline: as §1

[22] = target: GlcNAc(b1-2)Man(a1-3)[GlcNAc(b1-4)][GlcNAc(b1-2)Man(a1-6)]Man(b1-4)GlcNAc(b1-4)[Fuc(a1-6)]GlcNAc
Outline: as §1

[23] = target: GlcNAc(b1-3)Gal(b1-4)GlcNAc
Outline: as §1

[24] = target: GlcNAc(b1-3)Gal(b1-4)GlcNAc(b1-2)[GlcNAc(b1-3)Gal(b1-4)GlcNAc(b1-6)]Man(a1-6)[GlcNAc(b1-3)Gal(b1-4)GlcNAc(b1-2)Man(a1-3)]Man(b1-4)GlcNAc(b1-4)GlcNAc
Outline: as §1

[25] = target: GlcNAc(b1-3)Gal(b1-4)GlcNAc(b1-3)Gal(b1-4)GlcNAc(b1-2)Man(a1-3)[GlcNAc(b1-3)Gal(b1-4)GlcNAc(b1-3)Gal(b1-4)GlcNAc(b1-2)Man(a1-6)]Man(b1-4)GlcNAc(b1-4)[Fuc(a1-6)]GlcNAc
Outline: as §1

[26] = target: GlcNAc(b1-3)Gal(b1-4)GlcNAc(b1-3)Gal(b1-4)GlcNAc(b1-2)[GlcNAc(b1-3)Gal(b1-4)GlcNAc(b1-3)Gal(b1-4)GlcNAc(b1-6)]Man(a1-6)[GlcNAc(b1-3)Gal(b1-4)GlcNAc(b1-3)Gal(b1-4)GlcNAc(b1-2)Man(a1-3)]Man(b1-4)GlcNAc(b1-4)[Fuc(a1-6)]GlcNAc
Outline: as §1

[27] = target: GlcNAc(b1-3)Gal(b1-4)GlcNAc(b1-3)Gal(b1-4)GlcNAc(b1-3)Gal(b1-4)GlcNAc(b1-3)Gal(b1-4)GlcNAc(b1-2)Man(a1-3)[GlcNAc(b1-3)Gal(b1-4)GlcNAc(b1-3)Gal(b1-4)GlcNAc(b1-3)Gal(b1-4)GlcNAc(b1-3)Gal(b1-4)GlcNAc(b1-2)Man(a1-6)]Man(b1-4)GlcNAc(b1-4)[Fuc(a1-6)]GlcNAc
Outline: as §1

[28] = target: GlcNAc(b1-3)Gal(b1-4)GlcNAc(b1-6)[GlcNAc(b1-3)]Gal(b1-4)GlcNAc
Outline: as §1

[29] = target: GlcNAc(b1-3)[GlcNAc(b1-6)]Gal(b1-4)GlcNAc
Outline: as §1

Kdn(a2-3)Gal(b1-3)GalNAc = target: Kdn(a2-3)Gal(b1-3)GalNAc
Outline: as §1

[30] = target: Man(a1-2)Man(a1-2)Man(a1-6)[Man(a1-3)]Man
Outline: as §1

[31] = target: Man(a1-2)Man(a1-3)[Man(a1-2)Man(a1-6)]Man(a1-6)[Man(a1-2)Man(a1-2)Man(a1-3)]Man
Outline: as §1

[32] = target: Man(a1-2)Man(a1-3)[Man(a1-6)]Man(a1-6)[Man(a1-2)Man(a1-3)]Man(b1-4)GlcNAc(b1-4)GlcNAc
Outline: as §1

[33] = target: Man(a1-2)Man(a1-6)[Man(a1-3)]Man(a1-6)[Man(a1-2)Man(a1-2)Man(a1-3)]Man(b1-4)GlcNAc(b1-4)GlcNAc
Outline: as §1

[34] = target: Neu5Ac(a2-3)Gal(b1-4)GlcNAc(b1-3)Gal(b1-4)GlcNAc
Outline: as §1

[35] = target: Neu5Ac(a2-3)Gal(b1-4)GlcNAc(b1-3)Gal(b1-4)GlcNAc(b1-3)[Neu5Ac(a2-3)Gal(b1-4)GlcNAc(b1-3)Gal(b1-4)GlcNAc(b1-6)]GalNAc
Outline: as §1

Neu5Ac(a2-6)Gal(b1-4)Glc = target: Neu5Ac(a2-6)Gal(b1-4)Glc
Outline: as §1

[36] = target: Neu5Ac(a2-6)GlcNAc(b1-4)GlcNAc
Outline: as §1

[37] = target: Neu5Gc(a2-3)Gal(b1-4)GlcNAc(b1-3)Gal(b1-4)GlcNAc(b1-2)Man(a1-3)[Neu5Gc(a2-3)Gal(b1-4)GlcNAc(b1-3)Gal(b1-4)GlcNAc(b1-2)Man(a1-6)]Man(b1-4)GlcNAc(b1-4)GlcNAc
Outline: as §1

B1: Langerin K313I (Homo sapiens), Q9UJ71 (protein)
chain: STLNAQIPELKSDLEKASALNTKIRALQGSLENMSKLLKRQNDILQVVSQGWKYFKGNFYYFSLIPKTWYSAEQFCVSRNSHLTSVTSESEQEFLYKTAGGLIYWIGLTKAGMEGDWSWVDDTPFNKVQSARFWIPGEPNNAGNNEHCGNIKAPSLQAWNDAPCDITFLFICKRPYVPSEP
- glycan array binding signal (z-score) [1]: -0.379
- glycan array binding signal (z-score) [2]: -0.042
- glycan array binding signal (z-score) (Fuc(a1-2)[Gal(a1-3)]Gal): 4.11
- glycan array binding signal (z-score) [3]: -0.164
- glycan array binding signal (z-score) [4]: -0.287
- glycan array binding signal (z-score) [5]: 0.321
- glycan array binding signal (z-score) [6]: -0.358
- glycan array binding signal (z-score) (Fuc(b1-3)GlcNAc): -0.307
- glycan array binding signal (z-score) (Gal(a1-2)Gal): -0.155
- glycan array binding signal (z-score) [7]: 0.468
- glycan array binding signal (z-score) [8]: -0.361
- glycan array binding signal (z-score) [9]: -0.333
- glycan array binding signal (z-score) [10]: -0.253
- glycan array binding signal (z-score) [11]: 0.067
- glycan array binding signal (z-score) (Gal(b1-4)GlcNAc): -0.346
- glycan array binding signal (z-score) [12]: -0.254
- glycan array binding signal (z-score) [13]: -0.235
- glycan array binding signal (z-score) [14]: 0.326
- glycan array binding signal (z-score) [15]: 0.149
- glycan array binding signal (z-score) [16]: 0.037
- glycan array binding signal (z-score) [17]: 0.134
- glycan array binding signal (z-score) [18]: -0.373
- glycan array binding signal (z-score) [19]: -0.314
- glycan array binding signal (z-score) (Gal(b1-6)Gal): -0.178
- glycan array binding signal (z-score) (Gal3S(b1-3)GlcNAc): -0.376
- glycan array binding signal (z-score) [20]: -0.39
- glycan array binding signal (z-score) (Gal6P(b1-4)GlcNAc): -0.298
- glycan array binding signal (z-score) (GalNAc(b1-3)Gal): -0.374
- glycan array binding signal (z-score) (GalNAc(b1-3)GalNAc): 3.83
- glycan array binding signal (z-score) (GalNAc(b1-6)GalNAc): -0.384
- glycan array binding signal (z-score) [21]: -0.393
- glycan array binding signal (z-score) [22]: 4.2
- glycan array binding signal (z-score) [23]: 3.17
- glycan array binding signal (z-score) [24]: 4.12
- glycan array binding signal (z-score) [25]: 3.2
- glycan array binding signal (z-score) [26]: 9.38
- glycan array binding signal (z-score) [27]: -0.005
- glycan array binding signal (z-score) [28]: 10.1
- glycan array binding signal (z-score) [29]: 6.18
- glycan array binding signal (z-score) (Kdn(a2-3)Gal(b1-3)GalNAc): 0.361
- glycan array binding signal (z-score) [30]: 7.95
- glycan array binding signal (z-score) [31]: 3.54
- glycan array binding signal (z-score) [32]: -0.194
- glycan array binding signal (z-score) [33]: 0.146
- glycan array binding signal (z-score) [34]: -0.396
- glycan array binding signal (z-score) [35]: -0.089
- glycan array binding signal (z-score) (Neu5Ac(a2-6)Gal(b1-4)Glc): -0.278
- glycan array binding signal (z-score) [36]: -0.387
- glycan array binding signal (z-score) [37]: 0.158
